Reference: PubChem BioAssay AID624300 (Southern Research Specialized Biocontainment Screening …, 2012)
The campaign covered roughly 2,400 compounds. About 360 (15%) were called active.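 The calls were made as follows: active = viability falls under 70% at one or more tested concentrations, taken as toxicity; inactive = viability stays over 70% at every dose.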 The list is a sample of the results. Entries that show only a call come without a potency. Potency and affinity values are given separately.

Experiment: HeLa cell cytotoxicity, dose response, cytotoxicity control for MgcRacGAP inhibitor project (AID 624300)
Settings: CellTiter-Glo luminescence, 24 h; series mostly up to 100 µM

| SMILES | outcome |
| --- | --- |
| COc1cccc(OC)c1C(=O)N1CCN(Cc2ccc3c(c2)OCO3)CC1 | inactive |
| COc1cc(/C=C/C(=O)OCC(=O)N(C)Cc2ccccc2)ccc1O | inactive |
| Cc1ccc(C2=NN=C(NC(=O)CSc3nncn3C)SC2)cc1 | inactive |
| COc1cc(/C=N/NC(=O)CC2C(=O)NN=C2C)ccc1O (centres undefined) | inactive |
| CCN(CC)c1ccc(NC(=O)CN2C(=O)NC3(CCc4ccccc43)C2=O)cc1 (centres undefined) | inactive |
| Nc1ccc(C(=O)c2ccc3c(c2)OCCO3)cc1N | inactive |
| COc1cc(-c2nc3ccccc3s2)ccc1O | inactive |
| Cc1ccc(S(=O)(=O)Nc2nsc(N)n2)cc1 | inactive |
| Oc1ccc(Cc2ccccc2Cl)c(O)c1 | inactive |
| CCOc1cc(/C=N/NC(=O)C(C)Sc2ccccn2)ccc1O (centres undefined) | inactive |
| COc1cc(/C=C/C(=O)OCC(=O)N(CC(C)C)c2c(N)n(Cc3ccccc3)c(=O)[nH]c2=O)ccc1O | inactive |
| COc1cc(/C=N\Nc2cc(=O)n(C)c(=O)n2C)ccc1O | inactive |
| COc1ccc(Nc2ccccc2)c(C)c1 | inactive |
| O=[N+]([O-])c1cc([N+](=O)[O-])c2nonc2c1Nc1ccccc1O | inactive |
| Cc1cc(C)c(C)c(S(=O)(=O)N2CCN(c3ccc(O)cc3)CC2)c1C | inactive |
| CCOc1cc(/C=N\NC(=O)c2c(C)nc3ccccn23)ccc1O | inactive |
| Oc1ccc(-c2cn3c(n2)SCC3)cc1 | inactive |
| CCN(CC)c1ccc(NC(=O)COc2ccc(-n3cnnn3)cc2)cc1 | inactive |
| COc1cc(/C=C/CN2CCC(CO)(CC3CCCCO3)CC2)ccc1O (centres undefined) | inactive |
| CC(NS(=O)(=O)c1ccc(Cl)cc1)C(=O)OCC(=O)Nc1ccc(N(C)C)cc1 (centres undefined) | inactive |

| SMILES | outcome |
| --- | --- |
| COC(=O)c1c(NC(=O)CCNCc2ccco2)sc2c1CCC2 | inactive |
| CCN(CC)CCCNCC(=O)Nc1ccc2c(c1)CCC2 | inactive |
| O=c1c2ccccc2n2c(=S)[nH]nc2n1-c1ccccc1 | inactive |
| CN(C)C=NC1=NN(c2cccc(C(F)(F)F)c2)CC1 | inactive |
| Cc1ccc(N2C(N)=C(C#N)C3(C(=O)N(C)c4ccccc43)C3=C2CC(C)(C)CC3=O)cc1Cl (centres undefined) | inactive |
| C=C1CC(C(=O)N/N=C/c2ccc(O)cc2)C1 | inactive |
| COc1cccc(-c2cc(C(=O)N3CCN(c4ccc(F)cc4)CC3)no2)c1 | inactive |
| O=c1c2ccc(F)cc2sn1-c1ccccc1 | inactive |
| CC(=O)Nc1ccc2sn(-c3ccccc3)c(=O)c2c1 | inactive |
| COc1ccc(N2C(=O)/C(=C/N(C)C)NC2=S)cc1 | inactive |
| NS(=O)(=O)c1ccc(CCNCC(=O)N2CCC(Cc3ccccc3)CC2)cc1 | inactive |
| CSC1=NN(c2ccccc2)CN(c2ccccc2)N1C | inactive |
| O=C(CNc1ccc(Oc2ccccc2)cc1)N1CCOCC1 | inactive |
| COCC(C)NCc1ccccc1C (centres undefined) | inactive |
| CN(C)c1ccc(C=Cc2cnccn2)cc1 | inactive |
| CCOc1ccccc1N1CCN(C/C=C/c2ccc(N(C)C)cc2)CC1 | inactive |
| C[n+]1ccc(/C=C/c2ccccc2O)c2ccccc21 | inactive |
| CCOCCCn1c(=O)c2ccccc2n2c(=S)[nH]nc12 | inactive |
| COc1cc(/C=C(/NC(=O)c2ccccc2)C(=O)Nc2ccc(O)cc2)c([N+](=O)[O-])cc1OC | inactive |
| COc1ccc(CN2CCN(Cc3ccc(C(F)(F)F)cc3)CC2)cc1 | inactive |

| SMILES | outcome |
| --- | --- |
| O=C(NCc1ccccc1)/C(=C\c1ccc(O)cc1)NC(=O)c1ccco1 | inactive |
| CC(C)C1=Nc2cccc3cccc(c23)N1 | inactive |
| COc1ccc(OC(=O)COc2cccc(C)c2)cc1 | inactive |
| ON=C1c2ccccc2-c2ccc(O)cc21 | inactive |
| CN(C)c1ccc2cc(S(=O)(=O)O)cc(O)c2c1 | inactive |
| O=C(O)c1ccc2c(c1)C(=O)/C(=C\c1ccco1)C2=O | inactive |
| Clc1nc(NCc2cccnc2)nc(N2CCOCC2)n1 | inactive |
| COc1cc(N)ccc1NC(=O)c1cccs1 | inactive |
| COc1ccc(NC2CCCN(C(=O)c3ccc(C)nc3)C2)cc1 (centres undefined) | inactive |
| COc1cc(/C=C/C(=O)OCC(=O)NCCC2=CCCCC2)ccc1O | inactive |
| COc1ccc(OC)c(CN2CCSCC2)c1 | inactive |
| CCOc1cc(N2CCOCC2)c(OCC)cc1NC(=O)c1ccc(C)s1 | inactive |
| CCOC(=O)SC1=N/C(=C\c2ccc(N(C)C)cc2)C(=O)S1 | inactive |
| Cc1ccc(/C=[N+](\[O-])c2ccc(N(C)C)cc2)c2nsnc12 | inactive |
| CN(C)c1cc2c3ccccc3n(C)c2cc1N | inactive |
| COc1ccc(NC2=NCCC2)cc1 | inactive |
| COc1cc(/C=C/C(=O)OCC(=O)N2CCC(Cc3ccccc3)CC2)ccc1O | inactive |
| Cc1ccc2oc(=O)c(/C=C(\O)c3ccccc3)nc2c1 | inactive |
| C/C(=N\NC(=O)CSCc1ccccc1Cl)c1cc(O)ccc1O | inactive |
